Tests used:
Assay in all cases: log2 ratio of Biotin-Ahx-Ub-VS probe labelling (fragment/DMSO); higher = less target engagement (more negative = stronger competition), active = hit call of the paper (q ≤ 0.05, log2 ratio ≤ -1)
Settings in all cases: compound concentration: 200 uM; treatment time: 3 h
OTUD6B = target: T1, OTUD6B (UniProt Q8N6M0)
T1 sequence (whole entry): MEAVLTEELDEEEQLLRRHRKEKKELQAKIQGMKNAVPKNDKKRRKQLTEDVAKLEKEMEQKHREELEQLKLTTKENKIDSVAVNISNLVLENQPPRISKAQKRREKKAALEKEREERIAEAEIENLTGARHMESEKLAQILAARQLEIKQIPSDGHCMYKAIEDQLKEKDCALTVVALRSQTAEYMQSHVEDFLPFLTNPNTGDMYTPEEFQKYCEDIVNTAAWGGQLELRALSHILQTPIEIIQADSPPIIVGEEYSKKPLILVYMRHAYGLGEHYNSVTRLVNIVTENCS
In short: (§1)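 Fragment (200 µM) or vehicle was incubated for 3 h with triplicate HEK293T lysate samples of 495 µg, which were then treated with Biotin-Ahx-Ub-VS at 0.5 µM final for 1 h. Labelled DUBs were enriched on NeutrAvidin, digested with LysC and trypsin, and analysed by diaPASEF LC-MS/MS. Values are average log2 fragment/vehicle ratios from an unpaired t-test on global-median-normalised Spectronaut label-free quantities, using proteins with ≥2 unique peptides.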

OTUD7B = target: T2, OTUD7B (UniProt Q6GQQ9)
T2 sequence (whole entry): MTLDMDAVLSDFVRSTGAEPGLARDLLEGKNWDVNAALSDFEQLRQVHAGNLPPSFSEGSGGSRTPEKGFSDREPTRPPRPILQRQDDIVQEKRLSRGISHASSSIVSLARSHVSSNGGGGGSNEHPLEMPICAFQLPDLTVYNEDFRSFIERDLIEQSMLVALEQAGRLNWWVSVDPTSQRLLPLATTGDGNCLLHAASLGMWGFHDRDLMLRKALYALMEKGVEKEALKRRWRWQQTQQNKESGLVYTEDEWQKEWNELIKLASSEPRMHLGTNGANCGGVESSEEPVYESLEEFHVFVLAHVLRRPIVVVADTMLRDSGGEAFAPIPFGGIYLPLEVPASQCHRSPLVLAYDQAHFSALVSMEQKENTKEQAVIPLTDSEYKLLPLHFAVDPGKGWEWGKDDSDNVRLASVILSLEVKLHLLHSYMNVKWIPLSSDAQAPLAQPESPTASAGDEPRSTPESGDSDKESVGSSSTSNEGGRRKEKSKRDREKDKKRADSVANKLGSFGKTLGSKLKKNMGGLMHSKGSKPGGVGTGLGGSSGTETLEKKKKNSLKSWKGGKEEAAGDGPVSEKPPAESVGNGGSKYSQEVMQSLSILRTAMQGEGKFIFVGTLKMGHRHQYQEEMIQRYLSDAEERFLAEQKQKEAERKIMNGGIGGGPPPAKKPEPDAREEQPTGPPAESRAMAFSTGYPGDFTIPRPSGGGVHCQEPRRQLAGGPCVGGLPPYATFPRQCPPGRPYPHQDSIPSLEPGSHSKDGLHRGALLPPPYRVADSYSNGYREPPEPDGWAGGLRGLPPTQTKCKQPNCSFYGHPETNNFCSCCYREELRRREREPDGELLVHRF
In short: as §1

PRPF8 = PRPF8 (UniProt Q6P2Q9)
In short: as §1

PSMD7 = target: T3, PSMD7 (UniProt P51665)
T3 sequence (whole entry): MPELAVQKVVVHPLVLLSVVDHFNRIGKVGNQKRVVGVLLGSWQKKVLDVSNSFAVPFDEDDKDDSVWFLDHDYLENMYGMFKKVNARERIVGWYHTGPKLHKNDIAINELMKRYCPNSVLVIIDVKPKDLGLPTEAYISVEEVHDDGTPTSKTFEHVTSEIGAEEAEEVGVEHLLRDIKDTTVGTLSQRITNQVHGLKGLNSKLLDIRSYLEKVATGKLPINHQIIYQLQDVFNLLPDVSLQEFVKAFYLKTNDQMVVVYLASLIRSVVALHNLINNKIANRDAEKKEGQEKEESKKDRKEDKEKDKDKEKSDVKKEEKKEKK
In short: as §1

UCHL1 = UCHL1 (UniProt P09936)
In short: as §1

UCHL3 = target: T4, UCHL3 (UniProt P15374)
T4 sequence (whole entry): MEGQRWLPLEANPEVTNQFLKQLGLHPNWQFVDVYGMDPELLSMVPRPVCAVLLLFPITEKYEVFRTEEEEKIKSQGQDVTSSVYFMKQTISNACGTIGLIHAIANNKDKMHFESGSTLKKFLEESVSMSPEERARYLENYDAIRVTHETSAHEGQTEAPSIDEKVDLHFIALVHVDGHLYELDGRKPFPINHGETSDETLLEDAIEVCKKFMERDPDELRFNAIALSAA
In short: as §1

UCHL5 = target: T5, UCHL5 (UniProt Q9Y5K5)
T5 sequence (whole entry): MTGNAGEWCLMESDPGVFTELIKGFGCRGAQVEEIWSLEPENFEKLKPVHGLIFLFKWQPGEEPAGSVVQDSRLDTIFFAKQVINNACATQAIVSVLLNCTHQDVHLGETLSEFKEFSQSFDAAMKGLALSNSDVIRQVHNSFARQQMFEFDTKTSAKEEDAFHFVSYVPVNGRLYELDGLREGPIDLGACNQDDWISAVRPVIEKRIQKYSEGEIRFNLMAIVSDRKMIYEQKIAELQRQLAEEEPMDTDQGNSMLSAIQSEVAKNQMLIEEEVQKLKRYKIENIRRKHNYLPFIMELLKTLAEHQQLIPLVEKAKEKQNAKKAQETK
In short: as §1

USP10 = USP10 (UniProt Q14694)
In short: as §1

USP15 = target: T6, USP15 (UniProt Q9Y4E8)
T6 sequence (whole entry): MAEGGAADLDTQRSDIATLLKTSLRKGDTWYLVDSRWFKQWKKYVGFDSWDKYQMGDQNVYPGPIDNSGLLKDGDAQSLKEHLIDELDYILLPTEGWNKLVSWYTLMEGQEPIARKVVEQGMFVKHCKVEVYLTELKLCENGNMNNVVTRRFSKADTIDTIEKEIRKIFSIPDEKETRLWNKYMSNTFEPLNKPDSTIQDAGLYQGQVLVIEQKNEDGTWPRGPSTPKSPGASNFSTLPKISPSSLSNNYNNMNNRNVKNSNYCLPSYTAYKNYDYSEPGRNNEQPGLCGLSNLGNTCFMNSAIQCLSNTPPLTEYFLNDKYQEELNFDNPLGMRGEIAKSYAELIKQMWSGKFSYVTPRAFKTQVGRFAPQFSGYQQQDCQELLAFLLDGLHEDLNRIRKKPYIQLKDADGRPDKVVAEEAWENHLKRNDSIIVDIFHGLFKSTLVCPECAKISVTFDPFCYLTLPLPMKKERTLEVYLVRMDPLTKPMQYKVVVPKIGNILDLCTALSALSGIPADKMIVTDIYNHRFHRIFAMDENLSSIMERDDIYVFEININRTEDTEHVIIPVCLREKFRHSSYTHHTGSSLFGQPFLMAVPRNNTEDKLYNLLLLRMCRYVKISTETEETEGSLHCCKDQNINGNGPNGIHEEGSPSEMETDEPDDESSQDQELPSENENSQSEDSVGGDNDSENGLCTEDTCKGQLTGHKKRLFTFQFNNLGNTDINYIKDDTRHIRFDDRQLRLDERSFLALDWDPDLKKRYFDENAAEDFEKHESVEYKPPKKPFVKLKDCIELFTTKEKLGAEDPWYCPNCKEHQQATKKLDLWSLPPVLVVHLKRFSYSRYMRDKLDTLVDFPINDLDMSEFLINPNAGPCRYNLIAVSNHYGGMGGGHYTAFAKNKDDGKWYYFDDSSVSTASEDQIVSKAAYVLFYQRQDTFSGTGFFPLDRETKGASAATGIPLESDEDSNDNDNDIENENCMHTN
In short: as §1

USP16 = USP16 (UniProt Q9Y5T5)
In short: as §1

Measured: log2 ratio of Biotin-Ahx-Ub-VS probe labelling

Sequence of UCHL1 (P09936 whole entry, looked up): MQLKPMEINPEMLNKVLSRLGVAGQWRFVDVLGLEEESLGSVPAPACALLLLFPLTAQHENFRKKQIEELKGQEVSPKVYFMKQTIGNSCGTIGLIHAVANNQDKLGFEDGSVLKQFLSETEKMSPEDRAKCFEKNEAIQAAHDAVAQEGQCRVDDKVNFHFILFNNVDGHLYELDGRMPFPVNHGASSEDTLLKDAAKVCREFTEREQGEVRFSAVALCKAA
Sequence of USP10 (Q14694 whole entry): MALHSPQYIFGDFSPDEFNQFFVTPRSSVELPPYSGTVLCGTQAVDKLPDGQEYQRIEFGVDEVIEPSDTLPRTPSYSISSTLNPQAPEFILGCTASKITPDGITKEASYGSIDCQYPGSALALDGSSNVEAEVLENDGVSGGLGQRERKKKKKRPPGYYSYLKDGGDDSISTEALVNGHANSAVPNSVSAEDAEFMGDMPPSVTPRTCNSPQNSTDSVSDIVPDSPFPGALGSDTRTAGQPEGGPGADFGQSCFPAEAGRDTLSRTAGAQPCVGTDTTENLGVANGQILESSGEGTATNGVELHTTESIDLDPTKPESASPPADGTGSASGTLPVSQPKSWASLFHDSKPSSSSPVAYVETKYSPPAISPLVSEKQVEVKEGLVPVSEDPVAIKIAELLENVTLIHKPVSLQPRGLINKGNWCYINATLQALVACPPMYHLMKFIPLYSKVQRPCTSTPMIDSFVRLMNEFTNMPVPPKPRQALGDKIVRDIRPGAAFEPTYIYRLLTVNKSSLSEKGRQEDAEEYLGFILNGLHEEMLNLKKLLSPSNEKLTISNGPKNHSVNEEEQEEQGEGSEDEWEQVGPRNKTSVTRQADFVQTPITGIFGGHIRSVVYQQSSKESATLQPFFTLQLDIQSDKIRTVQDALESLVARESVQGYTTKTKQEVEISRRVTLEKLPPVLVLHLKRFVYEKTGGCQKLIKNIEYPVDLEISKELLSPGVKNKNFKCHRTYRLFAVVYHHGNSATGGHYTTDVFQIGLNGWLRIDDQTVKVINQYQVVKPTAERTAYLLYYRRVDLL
Sequence of USP16 (Q9Y5T5 whole entry, looked up): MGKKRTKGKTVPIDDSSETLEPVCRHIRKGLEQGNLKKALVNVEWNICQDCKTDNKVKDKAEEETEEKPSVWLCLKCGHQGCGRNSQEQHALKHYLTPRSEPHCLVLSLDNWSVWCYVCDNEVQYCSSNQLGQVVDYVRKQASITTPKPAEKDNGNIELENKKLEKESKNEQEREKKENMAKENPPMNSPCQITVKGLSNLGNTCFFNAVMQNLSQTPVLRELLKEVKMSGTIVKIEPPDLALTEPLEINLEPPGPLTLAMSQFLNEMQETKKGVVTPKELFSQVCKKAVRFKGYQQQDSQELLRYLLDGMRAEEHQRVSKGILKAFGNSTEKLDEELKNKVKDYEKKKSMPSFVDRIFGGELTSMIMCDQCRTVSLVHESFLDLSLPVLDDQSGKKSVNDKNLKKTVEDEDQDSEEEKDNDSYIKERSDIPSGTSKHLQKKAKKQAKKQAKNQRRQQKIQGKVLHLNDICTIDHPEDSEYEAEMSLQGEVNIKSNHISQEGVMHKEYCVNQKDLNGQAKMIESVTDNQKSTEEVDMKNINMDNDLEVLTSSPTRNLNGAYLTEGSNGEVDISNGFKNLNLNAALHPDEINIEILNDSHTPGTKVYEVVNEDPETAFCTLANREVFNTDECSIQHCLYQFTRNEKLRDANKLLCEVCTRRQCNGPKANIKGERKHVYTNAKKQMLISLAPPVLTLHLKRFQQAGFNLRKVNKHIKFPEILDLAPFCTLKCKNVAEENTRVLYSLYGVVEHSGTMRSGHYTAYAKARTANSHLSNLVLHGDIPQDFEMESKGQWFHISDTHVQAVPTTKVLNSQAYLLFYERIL

CN(Cc1nc2ccccc2[nH]1)C(=O)CCl.Cl
inactive: OTUD6B -0.0126 | OTUD7B -0.039 | PRPF8 0.00724 | PSMD7 -0.142 | UCHL1 0.185 | UCHL3 0.504 | UCHL5 -0.121 | USP10 -0.14 | USP15 -0.17 | USP16 -0.572

Source: the supplement of paper PMC11732987, “Enantioselective OTUD7B fragment discovery through chemoproteomics screening and high-throughput optimisation” (Communications Chemistry, 2025)
